Screening results as filed in PubChem BioAssay.
In the library only some 3.8% were active in any assay of this set; here they are far more common.
rTrxR1 inhibitor – qHTS Assay for Inhibitors of Mammalian Selenoprotein Thioredoxin Reductase 1 (TrxR1): qHTS; recombinant rTrxR1, NADPH fluorescence consumption, selenite substrate; Potency, µM (series often up to 114 µM), inactives show at the highest dose activity change, negative = inhibition, usual class: inhibitors; hit rate 1% among 390,000; AID 588453, 2011; also: nearly all actives have a fitted effect of over 65% in size
Target sequence (O89049 whole entry, looked up): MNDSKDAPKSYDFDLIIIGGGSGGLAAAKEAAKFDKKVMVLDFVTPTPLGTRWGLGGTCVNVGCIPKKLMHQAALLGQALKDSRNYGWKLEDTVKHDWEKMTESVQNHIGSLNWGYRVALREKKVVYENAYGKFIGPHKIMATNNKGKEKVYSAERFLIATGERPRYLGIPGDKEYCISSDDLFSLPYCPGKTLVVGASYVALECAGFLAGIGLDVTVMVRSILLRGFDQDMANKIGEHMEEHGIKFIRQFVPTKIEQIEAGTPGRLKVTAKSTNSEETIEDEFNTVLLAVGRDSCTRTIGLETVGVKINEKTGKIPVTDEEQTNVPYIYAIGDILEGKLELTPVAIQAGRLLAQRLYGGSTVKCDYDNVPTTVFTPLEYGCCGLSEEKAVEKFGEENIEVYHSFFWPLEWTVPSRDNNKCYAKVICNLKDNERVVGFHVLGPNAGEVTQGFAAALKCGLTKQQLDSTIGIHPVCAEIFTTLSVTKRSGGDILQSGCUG
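Rat TrxR1 (90 nM in the dispensed reagent) was pre-reduced with 400 uM NADPH for 5 min at room temperature, then incubated with compound for 15 min. After 400 uM selenite was added, NADPH fluorescence (Ex 340/Em 450 nm) was followed for 8 min.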
Sfp PPTase inh – qHTS Assay for Inhibitors of Bacillus subtilis Sfp phosphopantetheinyl transferase (PPTase); Potency, µM, without a hit: largest response in the series, negative = inhibition, actives largely listed as inhibitors; 4'-phosphopantetheinyl transferase ffp (Bacillus subtilis), Q9F4F7; Biochemical Sfp PPTase activity, qHTS; hit rate 3.5% among 310,000; AID 1490, 2009;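 also: the enzyme is Sfp with the accession as filed and its product quenches rhodamine fluorescence; 0% = enzyme reaction without inhibitor and -100% = no enzyme wells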
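Reaction rates are the 30-min fluorescence difference (ex 525, em 598 nm) in wells containing 15 nM Sfp, 5 uM rhodamine-CoA and 12.5 uM BHQ-2-YbbR at pH 7.6 with 10 mM MgCl2.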
VDR inhibitor – Inhibitors of the vitamin D receptor (VDR): qHTS | Vitamin D3 receptor (Homo sapiens), P11473 | Potency, µM, for the others: max response, negative = inhibition, usual class: inhibitors | hit rate 0.93% among 400,000 | VDR-SRC2-3 peptide fluorescence polarization, 2 h | AID 504847, 2011
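Two reagent solutions held at 4 deg C in the dark were dispensed, compounds pinned at 23 nl, and the mixture incubated 2 h at room temperature. Read-out: fluorescence polarization of VDR–SRC2-3 peptide binding.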
GLS inhibitor – qHTS for Inhibitors of Glutaminase (GLS) | Glutaminase kidney isoform, mitochondrial (Homo sapiens), O94925 | GLS enzymatic activity, qHTS titration | Potency, µM (series often up to 45.5 µM), without a hit: top-dose activity change, negative = inhibition, hits mostly inhibitors | hit rate 0.21% among 410,000
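Read-out is an Amplex red fluorescence increase coupled through glutamate oxidase and HRP, measured before and after 30 min room-temperature incubation. hKGA is in 45 mM KH2PO4 (pH 8.2) with 0.02% Tween-20; glutamine added as 1mM solution.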
TrxR1 substrate – qHTS Assay for Substrates of Mammalian Selenoprotein Thioredoxin Reductase 1 (TrxR1): qHTS | purified TrxR1 substrate turnover, NADPH consumption readout | Thioredoxin reductase 1, cytoplasmic (Rattus norvegicus), O89049 | hit rate 0.01% among 390,000 | Potency, µM (doses to about 114 µM), without a hit: at the highest dose activity change, negative = substrate turnover; also: nearly all actives have a fitted effect of over 50% in size
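Rat TrxR1, dispensed at 90 nM, was prereduced with 400 uM NADPH (final) for 5 min at ~22 deg C, then incubated with compound 15 min before 400 uM selenite. A first-read NADPH fluorescence drop versus no-compound background flagged substrates.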
GCN5L2 inh – qHTS Assay for Inhibitors of GCN5L2. Potency, µM (titrated, usually from 58.9 µM), for the others: at the top dose activity change, negative = inhibition, actives largely listed as inhibitors. GCN5L2 HAT assay, ThioGlo1 CoA-SH fluorescence. Histone acetyltransferase KAT2A (Homo sapiens), Q92830. AID 504327, 2011. hit rate 0.21% among 390,000
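GCN5L2 (20 nM) in 50mM HEPES pH 7.5, 0.1mM EDTA, 0.01% Tween-20 preincubated 15 min with compounds at room temperature. Reaction started with H3(1-25) 75uM, acetyl-CoA 70uM, ThioGlo1 50uM; CoA-thiol fluorescence (Ex340/Em540) read at 0 and 20 min.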
The depositor's hits bear a star; i = inactive; ? = inconclusive; . = no result shown; ! = repeats disagree; [ ] = dose if it differs, or a comment. Calls follow the shape of the dose curve; as a rule, active = well fitted curve in the direction sought with a large enough effect; inconclusive = small, poorly fitted or top-dose-only effect, or another doubt; inactive = no such curve, though single readings can be large; an effect the other way counts as inactive or inconclusive. Unless noted, % is scaled to controls: 0 for no effect and ±100 for the full control effect; potency is read from the fitted curve at half-maximal effect.

SMILES	rTrxR1 inhibitor	Sfp PPTase inh	VDR inhibitor	GLS inhibitor	TrxR1 substrate	GCN5L2 inh
CN(C)c1ccc(NC(=O)CSc2nnc(-c3ccco3)c(-c3ccco3)n2)cc1	-27%	?	6%	?	-10%	-9%
O=c1c(-c2ccc(Br)cc2)[n+]([O-])c2ccccc2n1OCc1ccccc1	17%	2%	-3%	1%	-1%	5%
CCC(=O)NC1=C(Nc2ccc(N)cc2)C(=O)c2ccccc2C1=O	16%[57.1 µM]	-1%	-11%	7.1µM*	11%[57.1 µM]	1%
O=S(=O)(c1ccccc1)N1CCC[C@@]2(CCN(c3ccccc3)C2)C1	.	1%	32µM*	.	.	-13%
CCSc1ncc(Cl)c(C(=O)Nc2ccc(S(N)(=O)=O)cc2)n1	-4%	9%	4%	23%	-5%	-6%
CN(Cc1ccccc1)C1CCN(Cc2ccccc2[N+](=O)[O-])CC1	6%	79µM*	2%	5%	-2%	-10%
CCOC(=O)C1=CN(CC2CCCO2)C=C(C(=O)OCC)C1c1ccccc1C(F)(F)F (configuration not stated)	31%[57.1 µM]	40µM*	-2%	-11%	101%[57.1 µM]	-17%
COC(=O)CSc1nnc(-c2ccco2)n1Cc1ccco1	?	22µM*	12%	-3%	3%	-4%
Cc1nn(C)c2c1c(C(F)(F)F)cc(=O)n2CC(=O)NCCC(C)C	0%[57.1 µM]	.	8%	-1%	13%[57.1 µM]	-15%
CCOC(=O)c1ccc(N2CCN(c3cc(C)ccc3C)CC2)c(NC(=O)Nc2ccccc2)c1	34%[57.1 µM]	.	14%	8%	9%[57.1 µM]	-6%
O=C(CCNc1ccc(F)cc1)c1ccco1	11µM*	2%	1%	9%	-4%	-4%
O=C(NC(=S)Nc1ccc(N2CCOCC2)cc1)c1cccc([N+](=O)[O-])c1	?	-19%	-15%	18%	-1%	0%
O=C(/C=C\c1ccccc1)Nc1ccc(NC(=O)c2ccco2)cc1	20%	12%	20µM*	?	1%[57.1 µM]	2%
O=C(Cc1cc(=O)oc2cc(O)ccc12)NC(Cc1ccc(Cl)cc1)C(=O)O (configuration not stated)	?	3%	?	19%	i	28µM*
COc1ccc(OC)c(NC(=S)N(CCc2c(C)[nH]c3ccccc23)Cc2cccs2)c1	4%	14%	-4%	13%	1%	-3%
COC(=O)C1=C(C(=O)OC)SC2(S1)C(C(=O)OC)=C(C(=O)OC)SC1=C2c2cc(C)ccc2NC1(C)C	-12%[57.1 µM]	2.8µM*	?	-11%	-19%	-5%
Cn1nc(C(C)(C)C)cc1NC(=O)Nc1cc(Cl)cc(Cl)c1	13%[57.1 µM]	6%	17%	-4%	-21%[57.1 µM]	-14%
COc1ccc(-c2cc(NC(=O)c3cncn3-c3ccccc3)ccc2OC)cc1	5%[57.1 µM]	-3%	-13%	4%	13%[0.0914 µM]	-11%
CCCCCCCCCCn1c2c(c(=N)c3c1CCC3)CCC2	11%	28µM*	-24%	0%	11%	-15%
Cc1ccc(-c2nnn(CC(=O)N(Cc3ccc(F)cc3)C(C(=O)NC3CCCC3)c3ccncc3)n2)o1 (configuration not stated)	-6%	40µM*	8%	-14%	5%	2%
Cc1ccc(S(=O)(=O)NCc2ccncc2)c(C)c1C	29%	45µM*	-2%	-11%	3%	-8%
CCN(c1ccccc1)S(=O)(=O)c1cc2c(cc1C)N(C)CCO2	-10%	10%	3%	19%	7%[57.1 µM]	0%
Cc1ccc2onc(CNC(=O)NCc3ccccc3)c2c1	27%	.	2%	1%	3%	-5%
COC(=O)[C@@]1(C)[C@H]2C(=O)N(Cc3ccccc3)C(=O)[C@H]2[C@H]2CN=C(SCC(=O)c3ccccc3)N21	60%	.	20µM*	12%	-2%	-1%
Cc1cc(-c2nc3c4c5c(sc4[nH]c(=O)n3n2)CCC5)c(C)o1	-20%	28µM*	-22%	152%	7%	?
SMILES	rTrxR1 inhibitor	Sfp PPTase inh	VDR inhibitor	GLS inhibitor	TrxR1 substrate	GCN5L2 inh
COc1ccc(C2C(Oc3ccccc3)C(=O)N2c2cc(C)ccc2C)cc1OC (configuration not stated)	-1%	4%	-2%	6%	-10%	-14%
COC(=O)[C@H](CC(C)C)NC(=O)NCc1ccc(Cl)cc1	19%	0%	-2%	-8%	7%[57.1 µM]	1%
O=C(CSc1nnc(-c2cnccn2)n1Cc1ccco1)c1ccc(Cl)cc1	13µM*	-76%	?	3%	6%	-11%
COc1ccc(NC(=O)CSc2c(C)nn(-c3nnc(C)c(=O)[nH]3)c2C)cc1	14%	50µM*	11%	-2%	3%	1%
CCCCN1C(=O)C(NC(C)=O)c2cc(Br)ccc21 (configuration not stated)	22%[57.1 µM]	-1%	-14%	8%	8%[57.1 µM]	-10%
Cc1cc(Cl)ccc1OCCCC(=O)N1CCN(C(=O)c2ccco2)CC1	28µM*	9%	-10%	2%	-1%[57.1 µM]	0%
N=C1C(c2ccccc2)=C(O)CN1c1cccc(S(=O)(=O)Nc2cccc(C(F)(F)F)c2)c1	12%	?	-24%	4%	0%	-3%
COc1ccc(OC)c(NC(=O)c2cccc3c2C(=O)N(C2CCCCC2)C3)c1	22µM*!	1%	22µM*!	0%	7%	-15%
Cc1ccc(OCC(=O)Nc2ccccc2-c2ccccc2NC(=O)COc2ccc(C)cc2)cc1	6%	6%	-7%	-2%	-2%	1%
CCOc1ccc(C(=O)c2oc3ccccc3c2NC(=O)c2cc(-c3ccccc3)on2)cc1	21%	.	3%	-16%	-3%	-5%
CC(C)(C)OC(=O)NCCc1nnc(SCC(=O)c2ccc(Cl)cc2)o1	-22%	-37%	-22%	-6%	-3%	-6%
Nn1c(SCC(=O)NCc2ccc3c(c2)OCO3)nnc1C(F)(F)F	23%	.	7%	1%	6%	-2%
O=C(COC(=O)/C=C/c1ccc(OC(F)F)cc1)NC(=O)NC1CCCCC1	12%[11.4 µM]	.	-25%	-1%	6%[11.4 µM]	-2%
O=C(NN1CCCCC1)c1cccc(COc2ccc(Cl)cc2)c1	-5%	-5%	-10%	19%	-8%	2%
COc1ccc(-c2cc3nnc(-c4ccccc4)nc3s2)cc1	-1%	40µM*	-27%	3%	-7%	-11%
CN(C)c1ccc(NC(=O)c2cccc(C(=O)Nc3ccc(N(C)C)cc3)n2)cc1	11%[57.1 µM]	-24%	79µM*	5%	-7%	-7%
CCOC(=O)C1CCCN(C(=O)c2ccc3c(c2)N(Cc2ccccc2)C(=O)c2ccccc2S3=O)C1 (configuration not stated)	14%[57.1 µM]	5%	2%	-17%	-1%[57.1 µM]	-3%
O=C(CCC1N=C2c3ccccc3N=C(SCC(=O)Nc3ccccc3F)N2C1=O)NCc1ccccc1 (configuration not stated)	4%	.	9%	-3%	5%	-2%
O=[N+]([O-])c1cc(-c2nc(-c3ccccc3)no2)ccc1NC1CCCC1	18%	.	17%	-7%	-8%	-6%
O=C(Nc1ccc(O)c(-c2nc3ccccc3o2)c1)C1(c2ccc([N+](=O)[O-])cc2)CCCC1	-7%[11.4 µM]	-13%	-22%	2%	-7%[11.4 µM]	-5%
Cc1nc(C(=O)NNC(=O)c2ccccc2)c(C(F)(F)F)o1	18%[11.4 µM]	45µM*	6%	1%	5%[11.4 µM]	0%
